Data published in PubChem BioAssay AID1481 (The Scripps Research Institute Molecular Screening Center, 2009).
The campaign covered roughly 220,000 compounds. About 920 (0.42%) were called active. Many of the other results were omitted from the sample, so actives are more common in it than they were. Unmarked numbers belong to inactive results. Rule as the data show it: active = inhibition above about 15%; inactive = the rest.

The compounds below were run against Transitional endoplasmic reticulum ATPase (Homo sapiens) (UniProt P55072) (assay: p97 ATP hydrolysis blockers – biochemical, primary screen (AID 1481;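 also: 0% = DMSO vehicle and 100% = wells lacking enzyme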)). Conditions: recombinant p97 ATPase, Kinase-Glo ATP luminescence, 3 h; at 8 µM; stronger effect = higher value.
Transitional endoplasmic reticulum ATPase (Homo sapiens), sequence (P55072 whole entry, looked up): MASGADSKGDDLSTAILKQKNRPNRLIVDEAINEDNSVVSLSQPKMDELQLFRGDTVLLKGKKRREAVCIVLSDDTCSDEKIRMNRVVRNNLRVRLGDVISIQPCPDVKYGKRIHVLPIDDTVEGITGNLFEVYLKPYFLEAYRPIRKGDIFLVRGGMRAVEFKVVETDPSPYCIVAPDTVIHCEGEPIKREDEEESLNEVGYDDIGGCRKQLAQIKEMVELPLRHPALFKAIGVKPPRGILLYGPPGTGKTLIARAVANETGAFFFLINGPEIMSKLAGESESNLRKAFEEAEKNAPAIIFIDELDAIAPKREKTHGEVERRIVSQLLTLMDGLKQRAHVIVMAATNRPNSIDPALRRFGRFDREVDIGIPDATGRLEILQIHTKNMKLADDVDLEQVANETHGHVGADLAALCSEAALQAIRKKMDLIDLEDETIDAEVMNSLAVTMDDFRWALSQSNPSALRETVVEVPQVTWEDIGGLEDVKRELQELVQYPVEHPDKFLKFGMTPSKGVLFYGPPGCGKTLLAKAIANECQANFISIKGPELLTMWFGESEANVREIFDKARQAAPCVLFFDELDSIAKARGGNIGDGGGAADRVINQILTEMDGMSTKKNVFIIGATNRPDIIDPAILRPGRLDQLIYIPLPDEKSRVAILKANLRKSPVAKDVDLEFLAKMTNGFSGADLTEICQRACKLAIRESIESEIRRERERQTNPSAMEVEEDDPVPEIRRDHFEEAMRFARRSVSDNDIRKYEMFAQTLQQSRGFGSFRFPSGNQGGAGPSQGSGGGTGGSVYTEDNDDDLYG

SMILES	inhibition
CC(=O)Nc1ccccc1C(=O)OCC(=O)c1cccc2ccccc12	-0.08%
O=c1[nH]c(CN2CC=C(c3ccccc3)CC2)nc2scc(-c3cccs3)c12	15.1% (active)
O=c1c2ccccc2nc(-c2ccccc2)n1-c1ccccn1	3.57%
N=c1ccccn1Cc1ccccc1	10.5%
CNC(=O)Nc1ccc(C(O)(C(=O)OC)C(F)(F)F)cc1 (stereo not given)	-1.08%
